Records with an inconclusive call do not appear. The source made the active and inactive calls. The call rests on the fitted dose curve.
The compounds below were run against Peroxisome proliferator-activated receptor delta (Homo sapiens) (UniProt Q03181) (assay: qHTS assay to identify small molecule agonists of the peroxisome proliferator-activated receptor delta (PPARd) signaling pathway (AID 743212)). Conditions: HEK293H PPARd-UAS-bla, beta-lactamase FRET ratio, 17 h; series mostly up to 62.6 µM; activation: at the top concentration.
Text: U.S. Tox21 Program National Center for Advancing Translational Sciences [NCATS] NIH Chemical Genomics Center [NCGC] U.S. Environmental Protection Agency [EPA] National Institutes of Environmental Health Sciences [NIEHS] National Toxicology Program [NTP] U.S. Food and Drug Administration [FDA] Tox21 Assay Overview: The peroxisome proliferator-activated receptors (PPARs) are lipid-activated transcription factors of the nuclear receptor superfamily with three distinct subtypes namely PPAR alpha, PPAR delta (PPARd) and PPAR gamma. All these subtypes heterodimerizes with Retinoid X receptor (RXR) and have different physiological functions. […] To identify the compounds that activate PPAR-delta signaling, GeneBLAzer PPAR delta UAS-bla HEK293H cell line (Invitrogen, Carlsbad, CA, USA) containing a beta-lactamase reporter gene under the control of an Upstream Activator Sequence (UAS) was used to screen the Tox21 compound library.
Tox21 Assay Protocol Summary: PPARd-bla cells were dispensed at 3000 cells/6uL/well in 1536-well black wall/clear bottom plates using a Multidrop Combi (Thermo Fisher Scientific, Waltham, MA) dispenser. After the assay plates were incubated at 37 C and 5% CO2 for 5 h, 23 nL of compounds dissolved in DMSO, positive controls or DMSO only was transferred to the assay plate by a Pintool station (Kalypsys, San Diego, CA). The assay plates were incubated at 37C for 17 h. After 1 uL of LiveBLAzerTM B/G FRET substrate was added using a Bioraptr Flying Reagent Dispenser (FRD) workstation (Beckman Coulter, Indianapolis, IN, USA), the plates were incubated at room temperature for 2 h, and fluorescence intensity was measured by an Envision plate reader (PerkinElmer, Shelton, CT).
On the % scale 0 is the no-effect control and ±100 the full control effect; potency means the concentration at half of the fitted maximal effect.

Chain of Peroxisome proliferator-activated receptor delta (Homo sapiens) (Q03181 whole entry, looked up): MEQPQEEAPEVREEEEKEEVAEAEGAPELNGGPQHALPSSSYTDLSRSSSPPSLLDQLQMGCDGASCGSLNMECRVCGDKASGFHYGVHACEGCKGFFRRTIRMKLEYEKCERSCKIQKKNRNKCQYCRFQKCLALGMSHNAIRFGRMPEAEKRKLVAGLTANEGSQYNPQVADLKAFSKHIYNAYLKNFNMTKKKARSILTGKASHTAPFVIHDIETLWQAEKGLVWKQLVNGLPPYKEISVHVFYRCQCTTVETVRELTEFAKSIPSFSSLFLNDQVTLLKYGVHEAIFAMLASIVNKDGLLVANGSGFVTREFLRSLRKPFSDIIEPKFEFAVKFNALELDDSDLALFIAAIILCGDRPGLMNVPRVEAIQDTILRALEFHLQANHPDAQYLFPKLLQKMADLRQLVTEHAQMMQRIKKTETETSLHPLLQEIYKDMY

Row | Structure (SMILES) | activation | Potency
1 | O=C1C(Cl)=C(Cl)C(=O)C(Cl)=C1Cl | 10.8% (inactive) | –
2 | Cc1ccc([N+](=O)[O-])[c]2c1[O][Hg]2 | – | 29.8 µM (active)
3 | CCC1COC(Cn2cncn2)(c2ccc(Cl)cc2Cl)O1 (stereo not given) | -4.83% (inactive) | –
4 | C=CC(=C)C | -1.05% (inactive) | –
5 | CCCCC(CC)COC(=O)OOC(C)(C)C (stereo not given) | 1.94% (inactive) | –
6 | Cc1cc2c3c(c1)C(c1ccccc1)=N[C@@H](NC(=O)c1ccncc1)C(=O)N3CC2 | 1.83% (inactive) | –
7 | CCOP(=S)(OCC)Oc1cc(C)nc(N(CC)CC)n1 | -4.51% (inactive) | –
8 | CC1(C)C(C=C(Cl)Cl)C1C(=O)OC(C#N)c1ccc(F)c(Oc2ccccc2)c1 (stereo not given) | 0.825% (inactive) | –
9 | CSC1=N[C@@](C)(c2ccccc2)C(=O)N1Nc1ccccc1 | -1.15% (inactive) | –
10 | S=C=NCCc1ccccc1 | -2.76% (inactive) | –
11 | CCCCc1ccccc1 | -4.09% (inactive) | –
12 | COC(=O)c1cc(Oc2ccc(Cl)cc2Cl)ccc1[N+](=O)[O-] | -0.25% (inactive) | –
13 | O=c1c2ccccc2c(=O)c2c1cc(Cl)c1[nH]c3c([nH]c12)c(Cl)cc1c(=O)c2ccccc2c(=O)c13 | 0.211% (inactive) | –
14 | CCNc1nc(NC(C)C(C)C)nc(SC)n1 (stereo not given) | -0.211% (inactive) | –
15 | Clc1c(Cl)c(Cl)c(Cl)c(Cl)c1Cl | -6.6% [at 5.95 µM] (inactive) | –
16 | O=[N+]([O-])c1cccc2cccc([N+](=O)[O-])c12 | -5.5% [at 81.1 µM] (inactive) | –
17 | CC(C)(C)c1ccc(OP(=O)(Oc2ccccc2)Oc2ccccc2)cc1 | -2.55% [at 81.1 µM] (inactive) | –
18 | O=S(=O)(O)F | -1.49% [at 81.1 µM] (inactive) | –
19 | COc1ccc2c(c1OC)C(=O)O[C@@H]2[C@H]1c2cc3c(cc2CCN1C)OCO3 | -0.025% (inactive) | –
20 | CN1C2CCC(C)(C)C1CC(OC(=O)C(O)(c1cccs1)c1cccs1)C2 (stereo not given) | -4.74% (inactive) | –

Row | Structure (SMILES) | activation | Potency
21 | O=[N+]([O-])c1ccc(Cl)c(Cl)c1Cl | -0.955% (inactive) | –
22 | CC1CCCC1 | 4.13% (inactive) | –
23 | O=C(N[C@@H]1N=C(c2ccccc2F)c2cccc3c2N(CC3)C1=O)c1cc2ccccc2[nH]1 | 11% (inactive) | –
24 | N#Cc1c[nH]cc1-c1cccc2c1OC(F)(F)O2 | 3.42% (inactive) | –
25 | O=S1(=O)OCC2C(CO1)C1(Cl)C(Cl)=C(Cl)C2(Cl)C1(Cl)Cl (stereo not given) | -1.33% (inactive) | –
26 | CNC(=O)O/N=C(\C)C(C)S(C)(=O)=O (stereo not given) | 9.77% [at 765 µM] (inactive) | –
27 | BrCCCBr | -4.95% [at 81.1 µM] (inactive) | –
28 | OCC(Br)CBr (stereo not given) | -0.142% [at 81.1 µM] (inactive) | –
29 | Oc1ccc([C@H]2CNCc3c2ccc(O)c3O)cc1O | -2.41% (inactive) | –
30 | c1ccc(Nc2ccc(Nc3ccccc3)cc2)cc1 | -2.5% (inactive) | –
31 | CCC(C)c1cccc(C(C)CC)c1O (stereo not given) | 0.327% (inactive) | –
32 | ClC1(Cl)C2(Cl)C3(Cl)C4(Cl)C(Cl)(Cl)C5(Cl)C3(Cl)C1(Cl)C5(Cl)C24Cl (stereo not given) | 0.681% (inactive) | –
33 | Nc1ccc(Cl)cc1C(=O)c1ccccc1F | 4.36% (inactive) | –
34 | O=c1[nH]c2cc(Cl)ccc2n1C1CCNCC1 | 0.0218% (inactive) | –
35 | Nc1cc(Cl)ccc1Cl | 2.39% (inactive) | –
36 | COC(=O)c1ccccc1S(=O)(=O)NC(=O)Nc1nc(C)nc(OC)n1 | -1.56% (inactive) | –
37 | CC(Cc1ccccc1)N(C)Cc1ccco1 (stereo not given) | 0.986% (inactive) | –
38 | CC1(C)[C@H](/C=C2\CCSC2=O)[C@@H]1C(=O)OCc1coc(Cc2ccccc2)c1 | 0.0576% (inactive) | –
39 | O=[N+]([O-])C(Br)Br | 1.3% (inactive) | –
40 | Cc1ccc(C)c2ccccc12 | -0.582% (inactive) | –
